According to the supplement of paper PMC3334620:
In all, about 33,000 sequences were measured (“E-score (-0.5 to 0.5)”: median about -0.013, highest 2% from about 0.3 on). Many of the other results were omitted from the sample, so the highest values are more common in it than they were.

Target: T1, Msn1 (UniProt P22148)
T1 sequence: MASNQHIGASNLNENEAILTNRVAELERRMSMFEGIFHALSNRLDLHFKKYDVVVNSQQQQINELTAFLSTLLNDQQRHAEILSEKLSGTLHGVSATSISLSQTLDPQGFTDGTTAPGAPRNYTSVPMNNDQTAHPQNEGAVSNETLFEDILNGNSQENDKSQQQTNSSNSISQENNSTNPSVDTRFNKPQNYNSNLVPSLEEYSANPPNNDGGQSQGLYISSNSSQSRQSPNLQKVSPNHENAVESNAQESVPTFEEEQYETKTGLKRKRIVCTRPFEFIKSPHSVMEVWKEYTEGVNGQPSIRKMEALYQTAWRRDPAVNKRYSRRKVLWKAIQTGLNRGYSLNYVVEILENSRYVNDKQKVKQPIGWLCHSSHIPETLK
Test: PBM E-score (8-mer binding enrichment) (E-score (-0.5 to 0.5)); higher = stronger / more preferred TF binding
Settings: protein concentration: 200 nM; construct: GST-full length
Procedure: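 Universal 'all 10-mer' protein binding microarrays (Agilent AMADID 015681) probed with GST-tagged S. cerevisiae TFs (full-length or DBD) made by in vitro transcription/translation (PURExpress), about 100-200 nM. Bound TF was detected with fluorescent anti-GST. Each ungapped 8-mer (which stands for itself and its reverse complement) is scored by the PBM enrichment score (E-score), a modified Wilcoxon-Mann-Whitney statistic from -0.5 to +0.5, computed with the Universal PBM Analysis Suite. Scale: above 0.35 generally sequence-specific binding.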

Row | Sequence | PBM E-score
1 | ACATTTAT | 0.319
2 | ACATAAAG | 0.224
3 | TCAGGAAA | 0.0903
4 | AGCATGTC | 0.318
5 | TCATGACA | 0.388
6 | ACGGTTCT | -0.0415
7 | CTTCGGTA | -0.0133
8 | ACCGATGC | -0.136
9 | CTTTGTCC | 0.485
10 | AGCTGGAG | -0.251
11 | CATCTTCA | 0.0522
12 | CGACAAGC | -0.0394
13 | CATTTGCA | 0.0736
14 | GAAAGTGC | -0.0805
15 | GAGGGTAC | -0.202
16 | AGAGCGAA | -0.00578
17 | AGTTGTCC | 0.441
18 | AATCGAGT | -0.0102
19 | ACGAATCA | 0.13
20 | CTTGGAGA | -0.00816
21 | GCAACCGC | 0.0753
22 | GTATGTCA | 0.35

Row | Sequence | PBM E-score
23 | GCGTCCTA | 0.168
24 | GTTGGACA | 0.437
25 | AACGCTAC | -0.137
26 | TGTGACAA | 0.377
27 | GCTTTTCC | -0.0951
28 | ACGTCTGG | 0.154
29 | CAGGGACA | 0.47
30 | TCGCAAGA | -0.177
31 | ATTCGAAA | 0.0661
32 | ATGTCTAC | 0.313
33 | AATTCTCT | -0.229
34 | AATTCATC | -0.22
35 | CTACAATC | 0.0383
36 | CAAAACTG | 0.127
37 | CGAAACCG | 0.0338
38 | CAGTCCTA | 0.0807
39 | ACCGATAG | 0.0834
40 | CAGAAATA | 0.0248
41 | GGGGGAAC | -0.456
42 | ATTGCCGG | -0.0182
43 | CATACAGG | -0.0332
44 | GGTCCTAA | 0.18

Row | Sequence | PBM E-score
45 | ACAGACGA | 0.153
46 | ATCCCTGC | -0.24
47 | CGCAAACA | 0.143
48 | TGAGGAAA | 0.0866
49 | AATTAGCG | 0.0486
50 | AAATCTGT | 0.138
51 | TAGGCCTA | -0.0564
52 | CCTTTGAA | -0.154
53 | CCAGTACG | -0.0732
54 | AGATGCGA | 0.0645
55 | ACCGCGCC | -0.168
56 | CAAGTCCG | 0.0478
57 | GGATCATA | -0.0918
58 | AGGCAACA | -0.161
59 | GCATTTAC | 0.0372
60 | CTACCTCC | -0.0369
61 | CGGGACAC | 0.376
62 | AATATTGT | 0.35
63 | GGTGACAC | -0.0303
64 | TAAGAGTA | 0.0785
65 | ACAATTGT | 0.363
66 | ATAGACAT | 0.428

Row | Sequence | PBM E-score
67 | GAGTATGC | -0.0467
68 | ACAGCTCG | -0.137
69 | AGATCTGC | 0.0313
70 | TGGCCAAA | 0.0563
71 | GATTGTAC | 0.0546
72 | CGGCGACA | 0.0783
73 | CTGTGAAA | 0.2
74 | CTAGGATA | -0.13
75 | AGTGACAA | 0.302
76 | GCACAAAC | 0.0596
77 | CGTTGTCC | 0.413
78 | TATAATCA | 0.169
79 | AAGAGGGT | -0.12
80 | GCTAGTGA | -0.00743
81 | ACATTTTA | 0.377
82 | TGAAGACA | 0.328
83 | GAGTCCTA | 0.0172
84 | CGCCAAGA | -0.142
85 | CGACATAG | 0.15
86 | ATGGACAC | 0.437
